From PubChem BioAssay
The list is not random: actives were taken first. Their share in the collection is about 3.1%.
CF NFkB inh: blocks PAF-induced NF-kB reporter in cystic fibrosis cells; hit rate 0.86% among 360,000; KKLEB NF-kB-GFP reporter, GFP fluorescence overnight; inhibition, % at 5 µM;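 active means at least 50% inhibition at 5 µM, scaled per plate between neutral and stimulator controls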;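 further: PAF is a Pseudomonas aeruginosa culture filtrate used as stimulus; plate controls were PAF-stimulated DMSO wells for no effect and unstimulated DMSO wells for full effect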
HIF-2a block: blocks HIF-2a reporter activity; 786-0 RCC cells HIF-2a reporter, luciferase luminescence, overnight; inhibition, % at 18.8 µM; hit rate 0.72% among 360,000;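 active means inhibition of the luminescence signal of 40% or more relative to plate controls, in a single-dose primary screen at 18.75 µM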
KKLEB cytotox: counter-screen for CF NF-kB inhibitors: cytotoxicity | KKLEB CF airway cells viability, ATPlite luminescence, overnight; hits give low values; cells stimulated with P. aeruginosa culture filtrate | activity change (cytotoxicity), % at 5 µM | hit rate 0.36% among 360,000 | AID 602141;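 active means corrected activity change at or below -50% at 5 µM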
PPC-1+TRAIL kill: compounds killing PPC-1 cancer cells with TRAIL present (potentiator screen, no TRAIL-free arm); PPC-1 cells + TRAIL, ATPLite viability luminescence; cell killing (% activity), % at 4 µM or 5 µM; hit rate 0.41% among 220,000; AID 1443;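 active means cell killing above 50% in the first pass at 4 µM, then a duplicate retest at 5 µM averaging 50% or more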;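 further: plate controls were cells with TRAIL plus DMSO for no effect and medium-only wells lacking cells for full effect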
C8 TRAIL sens: caspase-8 TRAIL sensitization. NB7+C8 cells + TRAIL, ATPlite viability luminescence. inhibition (viability loss, TRAIL sensitization), % at 10 µM. hit rate 1% among 360,000. AID 624354;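 active means compounds causing at least 50% loss of cell viability in the single-dose screen, relative to plate controls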
Peg3 promoter: Peg3 promoter activity inhibition | HeLa PEG-Prom luciferase reporter, luminescence, overnight | hit rate 1.7% among 360,000 | AID 588405 | inhibition, % at 20 µM;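 active means inhibition of at least 50% at 20 µM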
PPC1 cytotox: PPC-1 cell cytotoxicity; shares compounds with PPC-1+TRAIL kill; PPC-1 viability, ATPlite luminescence, overnight; cytotoxicity, % at 5 µM; hit rate 50% among 1,200; AID 1447;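 active means reconfirmed compounds whose average cytotoxicity reaches 50% or more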;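 further: 0% = DMSO-treated cells and 100% = wells holding medium but no cells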
Active calls of the source: *; / = no result given.

SMILES | CF NFkB inh | HIF-2a block | KKLEB cytotox | PPC-1+TRAIL kill | C8 TRAIL sens | Peg3 promoter | PPC1 cytotox
Cn1cc(CNCc2ccc(OC(F)(F)F)cc2)c(-c2ccc3c(c2)OCCO3)n1 | 2.7 | 4.6 | -4.2 | 31.9 | 5.0 | -87.6 | /
Clc1ccccc1CSc1ncccn1 | 11.5 | -53.5 | -1.3 | 12.9 | -0.9 | -29.9 | 16.9
CCCCN1C(=O)C(CC(=O)NCc2cccc3ccccc23)CC(C(=O)N(C)C)=C1C (configuration not stated) | -9.4 | 6.2 | 5.5 | / | 1.2 | -6.0 | /
COc1ccc(CCC(=O)Nc2ccc3c(c2)OCO3)cc1OC | 3.8 | 7.9 | -1.7 | / | 4.4 | -1.4 | /
CCOC(=O)c1cnc2c(-c3ccccc3)cnn2c1N | 10.4 | -230.6 | -34.1 | 52.5* | 66.0* | -218.1 | 55.1*
CCCSc1cc(NCCOC(C)=O)c([N+](=O)[O-])c2nonc12 | -15.2 | 24.4 | -10.5 | 11.3 | -2.0 | 14.3 | /
On1onc2c3cc(-c4ccccc4)nc3ccc21 | -145.7 | -167.6 | 11.6 | 23.8 | 2.6 | -117.7 | 17.6
S=C1CC2CCCC(C2)N1 (configuration not stated) | -7.1 | -1.3 | -2.8 | / | 13.6 | -3.0 | /
CC1CC(C)CN(CCCNS(=O)(=O)c2ccc3c(c2)oc(=O)n3C)C1 (configuration not stated) | 2.0 | -0.5 | 15.8 | / | -2.3 | 0.6 | /
Fc1ccc(-c2cn3ccccc3n2)cc1 | -20.3 | -154.2 | -17.0 | / | 27.9 | -246.2 | /
COc1ccc(/C=C/C(=O)NC(=S)NNC(=O)Cc2cccs2)cc1 | 20.8 | -13.8 | -20.0 | 11.7 | 10.6 | -2.6 | 5.9
CC(C)C[C@]1(c2ccccc2)ON(c2ccccc2C(F)(F)F)C1=O | -8.2 | 25.0 | 5.4 | / | 0.5 | 33.2 | /
Cc1ccc(S(=O)(=O)N2CCCCC2)cc1NCC(=O)Nc1ccc(Br)cc1F | -18.2 | 11.3 | -2.7 | / | 14.6 | 18.8 | /
Cc1cccc(NC(=O)CCNS(=O)(=O)c2ccc3[nH]c(=O)oc3c2)c1 | 6.4 | 2.8 | -9.8 | / | -34.9 | -8.4 | /
COC(=O)c1ccc(Nc2nc(C)cc(=O)[nH]2)cc1 | -12.3 | -8.0 | 4.2 | 3.0 | -4.2 | -8.6 | 14.6
O=[N+]([O-])c1ccc(COc2ccc(-c3[nH]ncc3-c3ccccc3)c(O)c2)cc1 | -15.5 | 3.8 | 4.7 | 20.0 | 0.5 | 18.0 | /
COc1ccc(S(=O)(=O)Nc2ccc3c(c2)OCO3)cc1 | -15.3 | -16.3 | 16.8 | 8.9 | -32.0 | -3.0 | /
CCCC#CCN1CCN(C23CC4CC(CC(C4)C2)C3)CC1 | -0.2 | 11.9 | 7.7 | / | 3.1 | 5.2 | /
N/C(=N\OC(=O)c1cccc2ccccc12)c1cccnc1 | -9.8 | -162.8 | -5.9 | 18.3 | 6.3 | -162.5 | /
COc1cccc(N2CCN(C(=O)c3ccc(CSc4nc5ccncc5[nH]4)cc3)CC2)c1 | -8.3 | -14.0 | 4.7 | -0.4 | 10.9 | -1.5 | /
CC(=O)c1ccc(N=Nc2ccc(N)cc2)cc1 | -23.0 | -50.7 | 0.3 | 54.1* | 82.6* | -71.7 | 54.8*
C=CCn1c(N/N=C/c2ccc(O)cc2)nc2ccccc2c1=O | -8.5 | -240.3 | -12.9 | 27.2 | 17.9 | -202.9 | 31.5
COc1ccc(/C=N/n2c(C)nc3ccccc3c2=O)cc1OC | -0.8 | -18.4 | 4.3 | / | 15.5 | -21.7 | /
Cc1cc(C)cc(N=c2c([N+](=O)[O-])nn(-c3ccc4c(c3)OCCO4)n2O)c1 | 20.0 | -102.7 | -11.6 | 12.6 | 23.9 | -58.9 | /
O=C(Nc1ccccc1)Nc1ccc(Br)cc1F | -5.1 | -303.8 | 27.4 | 11.4 | 14.9 | -347.4 | /
SMILES | CF NFkB inh | HIF-2a block | KKLEB cytotox | PPC-1+TRAIL kill | C8 TRAIL sens | Peg3 promoter | PPC1 cytotox
O=C(O)c1cc(/C=C/c2ccc(N3CCOCC3)cc2)nc2ccccc12 | 2.5 | -63.3 | 0.0 | 89.6* | 87.2* | -19.2 | 91.2*
Cc1cccc2nc(=S)n(C(=O)c3ccco3)n12 | -37.6 | -310.4 | 13.1 | 43.4 | 54.4* | -297.9 | 48.7
C[C@@H](CO)NC(=O)c1ccc2c3n(nc2c1)-c1ccccc1CO3 | -39.3 | -42.1 | -15.0 | 88.7* | 90.8* | -64.6 | 90.9*
O=C(Nc1nc2ccccc2[nH]1)c1ccccc1 | -15.2 | -27.7 | 3.9 | 62.0* | 84.2* | -29.7 | 60.1*
CC(=O)COc1ccc2c(-c3cccc([N+](=O)[O-])c3)cc(=O)oc2c1 | -15.8 | 10.6 | 4.1 | 18.2 | -12.3 | -3.5 | /
CC(O)[C@@]1(O)CC[C@H]2[C@@H]3CC[C@H]4C[C@@H](O)CC[C@]4(C)C3=CC[C@@]21C (some centres not stated) | 11.5 | 21.0 | 0.1 | / | 5.0 | 10.3 | /
O=C(NCC[C@@H]1CC[C@@H](NS(=O)(=O)Cc2ccccc2)[C@@H](CO)O1)C1CC1 | / | 1.8 | / | / | 3.0 | / | /
COc1ccc(C(=O)Nc2nnc(SCC(=O)Nc3ccc(NC(C)=O)cc3)s2)c(OC)c1 | 16.3 | -205.1 | -22.9 | / | 2.3 | -261.9 | /
COC1=C(Nc2ccc(C)cc2)C(=O)c2ccccc2C1=O | 47.4 | -165.7 | -20.7 | 25.2 | 0.9 | -168.7 | /
COc1ccc(NCc2n[nH]c(=O)c3ccccc23)cc1 | 10.8 | -29.1 | -2.6 | 6.8 | -6.2 | 4.9 | /
COc1ccccc1NC(=O)CSc1nncs1 | -32.8 | 8.9 | -2.4 | / | 5.0 | -0.4 | /
O=C1C2CC3N1CCC31c3ccccc3-n3c1c2ccc3=O (configuration not stated) | 5.0 | 17.4 | 12.3 | / | -11.2 | -4.5 | /
COc1ccc(/C=N/Nc2nnc(Cc3ccccc3)c(=O)[nH]2)cc1OC | -4.9 | -170.7 | 5.0 | 59.2* | 67.9* | -130.4 | 58.9*
CSc1cc(C)n(-c2ccccc2)c(=S)c1C(C)=O | -5.7 | 22.9 | 1.4 | -5.0 | 19.6 | 17.1 | -6.0
COc1ccc(C(=O)NCc2ccncc2)cc1S(=O)(=O)NCc1ccc(Cl)cc1 | 0.7 | 7.6 | 5.6 | / | 1.0 | 15.4 | /
C[C@@H]1CN([C@@H](C)CO)C(=O)c2cc(Br)cnc2O[C@H]1CN(C)C(=O)Nc1ccc(F)cc1 | 6.8 | 12.0 | 11.7 | / | -1.1 | -7.8 | /
CCCCOc1ccc(C(=O)Nc2cc(C)c(OCC(=O)N3CCOCC3)c(C)c2)cc1 | -11.8 | -151.4 | 7.5 | 18.8 | 12.2 | -133.5 | /
C=CCOC(=O)C1=C(C)NC(=S)C(C#N)(CC=C)C1c1ccccc1Cl (configuration not stated) | 18.8 | 18.9 | 6.1 | -12.0 | -8.2 | 20.4 | /
Cc1ccc2nc(-c3ccc(NC(=O)C4CCCO4)cc3)[nH]c2c1 (configuration not stated) | -2.6 | -45.8 | 7.4 | 65.3* | 57.2* | -31.1 | 64.5*
Cc1cccc(C(=O)n2c(=S)nc3cc(C)ccn32)c1 | -33.1 | -58.1 | -30.8 | 77.8* | 81.6* | -56.0 | 79.4*
Cc1ccc(C(=O)Nc2cccc(C(F)(F)F)c2)cc1NC(=O)c1csc(-c2ccncc2)n1 | 28.9 | -29.3 | -3.3 | 8.1 | 18.9 | 39.4 | /
CCOC(=O)C1(C)CCCCCN1C(=O)c1ccc(C(=O)OC)cc1 (configuration not stated) | -26.9 | 3.0 | -12.0 | / | 0.2 | 0.2 | /
COc1ccccc1-c1nc(-c2ccccn2)no1 | -26.7 | 43.1* | -28.6 | 63.3* | 73.2* | 46.5 | 63.3*
